Records with an inconclusive call do not appear. Calls of active or inactive are those of the source. Calls come from the whole dose curve; as a rule, active = well fitted inhibition curve with a large enough effect; inconclusive = small, poorly fitted or top-dose-only effect; inactive = flat fitted curve, though single readings scatter.

This is an account of results in PubChem BioAssay (NCATS).

Experiment in all cases: qHTS profiling for inhibitors of Plasmodium falciparum proliferation (AID 504749); note: nearly all actives have a fitted effect of over 60% in size
Common to all, as to settings: P. falciparum in erythrocytes, SYBR Green DNA, 72 h; series mostly up to 28.7 µM

One assay has as its system P94_40. The gist of the method: (§1)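 P. falciparum-infected erythrocytes (0.3% parasitemia, 2.5% hematocrit) incubated with compound 72 h at 37 C, 5% CO2. Parasite DNA detected by SYBR Green after lysis, overnight at room temperature; normalised to 0.29 uM artemisinin and DMSO.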
Another assay concerns PAD. Put shortly:
as §1

The next assay has as its system PC26. Put shortly: as §1
Another assay relates to SC27B. Put shortly: as §1
A further assay deals with TAB109. Put shortly: as §1
A further assay concerns TAB113. Put shortly:
as §1

Another assay relates to TAB165. The gist of the method: as §1
For the next assay, the system named is W2. Put shortly:
as §1

For another assay, the system named is PC15. The gist of the method:
as §1

The next assay deals with PC49. Put shortly:
as §1
Potency is the fitted concentration of half-maximal effect.

For the compound `C/C(=C\c1csc(C)n1)[C@@H]1C[C@@H]2O[C@]2(C)CCC[C@H](C)[C@H](O)[C@@H](C)C(=O)C(C)(C)[C@@H](O)CC(=O)O1`, the Potency in the assay on P94_40 was 0.0028 µM (active); in the assay with PAD, 0.0035 µM (active); in the assay with PC26, 0.0034 µM (active); in the assay on SC27B it was 0.005 µM (active); in the assay with TAB109, 0.0025 µM (active); with TAB113 it was 0.0035 µM (active). The Potency in the assay with TAB165 was 0.0022 µM (active); in the assay on W2, 0.0013 µM (active).

On to `CCCN1CCCC2Cc3[nH]ncc3CC21` (centres undefined), for which the Potency result in the assay with P94_40, in the assay on PAD, in the assay with PC15, in the assay with PC49, in the assay with SC27B and with TAB109 was “inactive” each time. In addition, the Potency entry in the assay with TAB113 and with TAB165 was “inactive” each time.

Consider `CC(C)Nc1ccc(Nc2ccccc2)cc1`, for which the Potency in the assay with P94_40 is 8.91 µM (active); in the assay with PAD, 10 µM (active); with PC26, 4.78 µM (active); in the assay on SC27B, 12.6 µM (active); in the assay on TAB109 it was 7.94 µM (active); with TAB113, 10 µM (active). Besides, the Potency in the assay on TAB165 is 7.94 µM (active); in the assay with W2 it was 4.78 µM (active). Also, the Potency result in the assay with PC49 was “inactive”.

Take `O=c1c2ccccc2[se]n1-c1ccccc1`: the Potency result in the assay with PC49 was “inactive”. Also, the Potency with TAB113 was 11.2 µM (active).

In the case of `COc1ccc2c(c1OC)C(=O)OC2C1c2cc3c(cc2CCN1C)OCO3` (centres undefined), the Potency result in the assay on P94_40, with PAD, with PC15, with PC49, in the assay on SC27B and in the assay with TAB109 was “inactive” each time. Besides, the Potency entry with TAB113 and in the assay with TAB165 was “inactive” throughout.

In the case of `C=CCC1(C(C)CCC)C(=O)N=C(S)NC1=O` (centres undefined), the Potency result in the assay with P94_40, in the assay with PAD, in the assay with PC15, with PC49, in the assay with SC27B and in the assay on TAB109 was “inactive” throughout. Besides, the Potency entry with TAB113, in the assay with TAB165 and in the assay on W2 was “inactive” throughout.

For the compound `CCCC(C)(COC(N)=O)COC(=O)NC1CC1` (centres undefined), the Potency entry in the assay on P94_40, in the assay with PAD, in the assay with PC15, in the assay with PC26, in the assay on PC49 and in the assay on SC27B was “inactive” throughout. Moreover, the Potency result with TAB113, in the assay with TAB165 and in the assay with W2 was “inactive” in each case.

As for `CCC(C)(S(=O)(=O)CC)S(=O)(=O)CC`, the Potency result in the assay with P94_40, in the assay with PAD, with PC15, in the assay with PC26, in the assay with PC49 and in the assay with SC27B was “inactive” throughout. The Potency result in the assay with TAB113, in the assay on TAB165 and in the assay with W2 was “inactive” each time.

On to `C[N+]1(C)CCCCC1COC(=O)C(O)(c1ccccc1)c1ccccc1` (centres undefined), for which the Potency entry in the assay on PAD, in the assay with PC15, with PC26, in the assay with PC49, with SC27B and with TAB109 was “inactive” in each case. Further, the Potency entry with TAB113 and with TAB165 was “inactive” throughout.

Consider `O=Cc1ccco1`, for which the Potency entry in the assay with P94_40, in the assay on PAD, with PC15, in the assay on PC26, with PC49 and in the assay on SC27B was “inactive” each time. The Potency entry in the assay with TAB109, in the assay on TAB113 and with W2 was “inactive” in each case.

`C=CCN=C=S`: the Potency entry in the assay with P94_40, with PAD, in the assay with PC15, in the assay with PC49, in the assay on SC27B and in the assay on TAB109 was “inactive” in each case. Besides, the Potency result in the assay on TAB113 and in the assay on TAB165 was “inactive” in each case.

`c1cc2c(c(NC3=NCCN3)c1)CCCC2`: the Potency entry with P94_40, in the assay with PAD, in the assay on SC27B, in the assay with TAB109, in the assay with TAB113 and in the assay with TAB165 was “inactive” each time. For the same compound, the Potency entry in the assay on W2 was “inactive”.

Turning to `CC(=O)O[C@H]1CC[C@H]2[C@@H]3CCC4=CC(=O)CCC4=C3C=C[C@]12C`, the Potency result in the assay on PAD, with PC15, in the assay on PC26, with PC49, in the assay with SC27B and in the assay with TAB109 was “inactive” in each case. Also, the Potency entry with TAB113, in the assay with TAB165 and in the assay on W2 was “inactive” throughout.

Turning to `N#CC(C#N)=Cc1cc(O)c(O)c(O)c1`, the Potency in the assay on P94_40 was 11.2 µM (active); in the assay with PAD it was 7.08 µM (active); with PC15, 6.31 µM (active); with PC26 it was 8.49 µM (active); in the assay on TAB109, 3.98 µM (active); with TAB165 it was 7.94 µM (active).
